# Source: PubChem BioAssay AID1048 (The Scripps Research Institute Molecular Screening Center, 2008)
# About 390 (0.39%) of roughly 99,000 compounds were called active. No stated cut-off is given here; in the data, active means TR-FRET ratio above about 2000; inactive means the rest. For the sample, actives were picked, then their nearest neighbours and some compounds at random.
# Assay: TR-FRET detection interference compounds, artefact control for PPARgamma SRC-3 recruitment agonists, biochemical, TR-FRET ratio (AID 1048)
# Details: TR-FRET artefact counter-screen, PPARgamma/SRC-3 format; at 8 µM; hits give high values
row,Compound,TR-FRET ratio
1,Cc1ccc(-c2cc(C(=O)NCc3cn(C)nc3C)c3cc(Br)ccc3n2)cc1,3150 (active)
2,Cc1nc(N2CCOCC2)c2c(C)c(C(=O)Nc3ccc(C(F)(F)F)cc3)sc2n1,1750 (inactive)
3,COn1c(-c2ccc(Cl)cc2Cl)nc2ncccc21,1970 (inactive)
4,C=CCn1c(CNC(=O)c2ccco2)nnc1SCC(=O)c1ccc(OC)cc1,1770 (inactive)
5,CC(C)(C)c1ccc(NC(=O)COC(=O)CCc2nc3ccccc3c(=O)[nH]2)cc1,1560 (inactive)
6,Cc1cccc2nc(CSc3nc4[nH]ncc4c(=O)n3-c3cccc(Cl)c3)cc(=O)n12,1540 (inactive)
7,CCCN(CC(=O)Nc1ccc(C(N)=O)cc1)CC(=O)Nc1ccccc1C,1400 (inactive)
8,O=C(O)CCN(Cc1ccccc1)S(=O)(=O)c1c(Cl)cccc1Cl,1570 (inactive)
9,CN1CCC(=NNC(=O)CN(c2cccc(Cl)c2)S(C)(=O)=O)CC1,1650 (inactive)
10,S=c1[nH]nc(COc2ccccc2)n1-c1ccccc1,1490 (inactive)
11,OCCC1CN(Cc2cnc(-c3ccccc3)s2)CCN1CCc1ccccc1 (stereo not drawn),1800 (inactive)
12,O=C(CCc1ccccc1)Nc1nn[nH]n1,1720 (inactive)
13,CC1Cc2ccccc2N1C(=O)CSc1nnc(C2CC2)n1C (stereo not drawn),1630 (inactive)
14,COc1ccc(C(=O)NNC(=S)NC(=O)c2ccccc2[N+](=O)[O-])cc1,1550 (inactive)
15,Cc1ccc(C(=O)N/C(=C/c2cccs2)C(=O)NCC2CCCO2)cc1 (stereo not drawn),1510 (inactive)
16,Cc1nc(N2CCC(C)CC2)c2c(C)c(C(=O)Nc3cc(F)ccc3C)sc2n1,2360 (active)
17,O=C(N/N=C/c1ccccn1)C12CC3CC(CC(C3)C1)C2,1520 (inactive)
18,CCN(CC(=O)NCCc1ccccc1)S(=O)(=O)c1ccc(C)cc1,1520 (inactive)
19,CCn1ccnc1CN(C)Cc1nc(-c2ccc3c(c2)OCO3)no1,1670 (inactive)
20,CCOC(=O)C1C(c2ccc(Cl)cc2)NC(=S)NC1(O)C(F)(F)F (stereo not drawn),1580 (inactive)
21,COCCN(C(=S)Nc1ccccc1OC)C1CCN(C(C)C)CC1,1690 (inactive)
22,CC(C)(C)NC(=O)CN1CCC(NC(=O)C23CC4CC(CC(C4)C2)C3)CC1,1580 (inactive)
23,O=C(COC(=O)c1ccccc1F)Nc1cc(S(=O)(=O)N2CCOCC2)ccc1N1CCCC1,1600 (inactive)
24,O=S(=O)(NC1CC1)c1ccc2c3c(cccc13)CC2,1560 (inactive)

row,Compound,TR-FRET ratio
1,C/C(=N\Nc1ncc(Cl)cc1Cl)c1cccs1,1400 (inactive)
2,CCCCN(C(=O)c1ccc(OC(F)(F)F)cc1)c1c(N)n(CCC)c(=O)[nH]c1=O,1550 (inactive)
3,O=C(NCCOc1ccccc1F)Nc1ccc(Br)cc1,1530 (inactive)
4,CCOC(=O)c1c(NC(=O)CSc2cn(CC)c3ccccc23)sc2c1CCC2,1590 (inactive)
5,COc1ccc(NS(=O)(=O)c2cc(NC(=O)C3CCCCC3)ccc2N2CCOCC2)cc1,1510 (inactive)
6,O=C(CCCn1c(=O)c2sccc2n(CC(=O)NCC2CCCO2)c1=O)NCc1ccco1 (stereo not drawn),1480 (inactive)
7,O=C(C1CCN(C2CCN(Cc3cccc4c3OCO4)CC2)CC1)N1CCOCC1,1420 (inactive)
8,CCOc1ccc(NC(=O)CSc2nc3ccccc3c(=O)n2Cc2cccs2)cc1,1640 (inactive)
9,CCOC(=O)N1CCN(C(=O)Cn2cnc3ccccc3c2=O)CC1,1650 (inactive)
10,CCOC(=O)N/N=C/c1cccnc1,1540 (inactive)
11,O=C(Nc1cccc(Cl)c1)c1cc([N+](=O)[O-])ccc1N1CCN(CCO)CC1,1540 (inactive)
12,O=C(CCc1ccccc1)Nc1ccc(NC(=O)C2CCCCC2)nc1,1430 (inactive)
13,COc1ccc(OC)c(C(=O)c2ccc(C(=O)N3CCN(Cc4csc(C)n4)CC3)cc2)c1,1600 (inactive)
14,CC1(C)CC(=O)C(C2c3ccccc3S(=O)(=O)c3ccccc32)C(=O)C1,1570 (inactive)
15,O=C(Nc1ccc(NC(=O)c2ccco2)c(Cl)c1)c1cccc([N+](=O)[O-])c1,1700 (inactive)
16,COc1cccc(OC)c1C(=O)NC(=S)Nc1ccc(N2CCOCC2)c(Cl)c1,1350 (inactive)
17,CCOC(=O)C1CCCN(C(=O)/C=C/c2ccc(OC)cc2)C1 (stereo not drawn),1570 (inactive)
18,CC(=O)c1ccc(S(=O)(=O)Nc2ccc(C(=O)NCC(c3ccccc3)N(C)C)cc2)cc1 (stereo not drawn),1580 (inactive)
19,O=S1(=O)CC/C(=N\Nc2ccc(F)cc2)c2ccsc21,1680 (inactive)
20,O=C(Nc1c2c(nc3ccccc13)CCCC2)c1ccccc1Br,1760 (inactive)
21,Cc1ccc(NC(=O)NNC(=O)c2sccc2-n2cccc2)cc1,1310 (inactive)
22,Cc1ccc(-c2nc(-c3cccnc3)sc2CC(=O)Nc2ccc(C)c(Cl)c2)cc1,3550 (active)
23,CN(C)c1nc(-c2cccnc2)nc(-c2ccc(Cl)cc2)c1C#N,1720 (inactive)
24,COc1cc(/C=C/C(=O)O)cc(S(=O)(=O)Nc2ccccc2SC)c1OC,1430 (inactive)

row,Compound,TR-FRET ratio
1,Cc1cc(C2=NNC(=Nc3ccc(S(=O)(=O)N4CCOCC4)cc3)SC2)c(C)n1CC1CCCO1 (stereo not drawn),1650 (inactive)
2,COc1ccc(C)cc1NC(=O)Nc1ccccc1SC,1480 (inactive)
3,O=C(O)Cc1ccc(-c2ccccc2)cc1,1600 (inactive)
4,O=C(O)Cc1sc(-c2ccc(C(=O)O)cc2)nc1-c1ccccc1,1690 (inactive)
5,COc1ccc(C(=O)CSc2nnc(-c3ccco3)o2)cc1,1800 (inactive)
6,CC(=O)Nc1ccc(Nc2nc3c(S(=O)(=O)c4ccc(C)c(C)c4)nnn3c3ccccc23)cc1,1560 (inactive)
7,COc1ccc2c(c1)C(SCC(=O)NCc1ccccc1)CC(C)(C)O2 (stereo not drawn),1590 (inactive)
8,CN1CCN(c2ccc(S(=O)(=O)N3CCCCC3)cc2NC(=O)Cc2ccccc2F)CC1,1600 (inactive)
9,O=C1CCCC(O)=C1N=Nc1ccc2ncsc2c1,1660 (inactive)
10,COC(=O)c1ccc(/C=N/OCC(=O)Nc2cc(F)ccc2F)cc1,1390 (inactive)
11,Cc1cc(C(=O)NNC(=O)c2cccc(S(=O)(=O)N3CCOCC3)c2)c2ccccc2n1,1670 (inactive)
12,CCOC(=O)c1c(C)n(C)c2ccc(OC)c(NS(=O)(=O)CC)c12,1490 (inactive)
13,CC1=CC=CN2C1=NC(=O)CC2(C)C(=O)N(CC(=O)NC1CCCC1)c1ccccc1C (stereo not drawn),1450 (inactive)
14,CC(NC(=O)COC(=O)c1ccc(Cl)cc1O)c1ccc(F)cc1 (stereo not drawn),1480 (inactive)
15,CC(C)N1CCC(NC(=O)Nc2ccccc2)CC1,1620 (inactive)
16,Cc1[nH]nc(SCC(=O)NCC(C)C)c1[N+](=O)[O-],1720 (inactive)
17,CCC(C)N(C(=O)COC(=O)C1C(C(=O)OC)=C(C)NC(C)=C1C(=O)OC)C1CCS(=O)(=O)C1 (stereo not drawn),1620 (inactive)
18,CCN(CCCNC(=O)CSc1cc(=O)n(C)c2cc(Cl)ccc12)Cc1ccccc1,2580 (active)
19,Cc1ccc(S(=O)(=O)N2CCOCC2)cc1NC(=O)CSc1nnc(N)s1,1740 (inactive)
20,O=C(NCc1ccccn1)c1cc(Br)ccc1Cl,1620 (inactive)
21,CC(=O)C1C(c2ccc(Cl)cc2)c2c(n[nH]c2C)CC1(C)O (stereo not drawn),1710 (inactive)
22,O=C(Cc1ccccc1)NNC(=O)C1CCN(c2ncccn2)CC1,1500 (inactive)
23,O=C(COC(=O)c1c2c(nc3ccccc13)CCCC2)c1ccc(Br)s1,4220 (active)
24,CCOP(=O)(OCC)C(Nc1ccc([N+](=O)[O-])cc1)c1ccc(Cl)cc1 (stereo not drawn),1560 (inactive)

row,Compound,TR-FRET ratio
1,O=C(NCc1cccs1)c1cc(-c2ccccn2)nc2ccc(Br)cc12,2270 (active)
2,C/C(CC(=O)N1CCN(C=O)CC1)=N\NC(=O)c1ccc(Br)cc1,1640 (inactive)
3,CN(CCc1cnn(C)c1)Cc1cn(C)nc1-c1ccccc1F,1360 (inactive)
4,Cc1cccc(-c2ncc(CN3CCC(CO)(CCCc4ccccc4)CC3)cn2)c1,1420 (inactive)
5,COc1ccc2cc(CCl)c(Cl)nc2c1,1710 (inactive)
6,CC(C)(C)NC(=O)COC(=O)c1cc(Cl)ccc1[N+](=O)[O-],1550 (inactive)
7,CCOc1ccc(N2C(=O)CN(c3cccc4ccccc34)C2=S)cc1,1810 (inactive)
8,CCc1cc(CNC(=O)CC2C(=O)NCCN2CC2CCCCC2)on1 (stereo not drawn),1630 (inactive)
9,NC(=O)C[C@@H]1NC(=O)CNC(=O)c2cc([N+](=O)[O-])cc(I)c2NCCC(C(N)=O)NC1=O (stereo partly drawn),1320 (inactive)
10,Cc1nc(N2CCN(c3ccccn3)CC2)c2c(C)c(C(=O)Nc3ccc(F)cc3)sc2n1,1960 (inactive)
11,O=C(CCC(=O)NNc1nc2ccccc2c2nc(-c3ccccc3)nn12)NCCCN1CCCC1=O,1570 (inactive)
12,CC1Cc2ccccc2N1C(=O)CSc1nnc(-c2ccc(S(=O)(=O)N3CCCC3)cc2)n1C (stereo not drawn),1610 (inactive)
13,Cc1ccc(C(=O)OC(C)CN2CCOCC2)cc1 (stereo not drawn),1500 (inactive)
14,CCc1ccc(NC(=O)CC2C(=O)NCCN2C(=S)Nc2ccccc2)cc1 (stereo not drawn),1500 (inactive)
15,CCN(CC)CC(=O)Nc1sc2c(c1C(=O)c1ccccc1C)CCC2,1510 (inactive)
16,Cc1cccc(NC(=O)c2sc(-c3ccccc3)nc2-c2ccc([N+](=O)[O-])cc2)c1,1630 (inactive)
17,C=CCn1nc(-c2ccccc2)c2c(C)onc2c1=O,1650 (inactive)
18,Cc1cccc(OCc2ccc(C(=O)Nc3ccc(F)cc3)cc2)c1,1440 (inactive)
19,CCC(=O)Nc1cc(C(F)(F)F)ccc1N1CCCC1,1710 (inactive)
20,COc1ccc(-n2c(=S)[nH]c3sc4c(c3c2=O)CCc2ccccc2-4)cc1,1560 (inactive)
21,O=C(COC(=O)c1c2c(nc3ccccc13)/C(=C\c1cccs1)CCC2)Nc1ccccc1Cl,1790 (inactive)
